# Measured values taken from article PMC5540273 (PLoS ONE, 2017).
# Columns and labels:
# Details in all cases: concentration: 1 μM, replicates: in singlicate; n = 1
# TRKC = tested on: T1, TRKC
# T1 construct: gene NTRK3
# TRPM6 = tested on: TRPM6
# TSSK1B = tested on: TSSK1B
# TSSK3 = tested on: TSSK3
# TTK = tested on: TTK
# TXK = tested on: TXK
# [1] = tested on: TYK2(JH1domain-catalytic)
# [2] = tested on: TYK2(JH2domain-pseudokinase)
# TYRO3 = tested on: TYRO3
# ULK1 = tested on: ULK1
# ULK2 = tested on: ULK2
# ULK3 = tested on: ULK3
# VEGFR2 = tested on: T2, VEGFR2
# T2 construct: gene KDR
# VPS34 = tested on: T3, VPS34
# T3 construct: gene PIK3C3
# VRK2 = tested on: VRK2
# WEE1 = tested on: WEE1
# WEE2 = tested on: WEE2
# WNK1 = tested on: WNK1
# WNK2 = tested on: WNK2
# WNK3 = tested on: WNK3
# 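Note: KINOMEscan kinase panel screen.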
Compound,%Inh (TRKC),%Inh (TRPM6),%Inh (TSSK1B),%Inh (TSSK3),%Inh (TTK),%Inh (TXK),%Inh [1],%Inh [2],%Inh (TYRO3),%Inh (ULK1),%Inh (ULK2),%Inh (ULK3),%Inh (VEGFR2),%Inh (VPS34),%Inh (VRK2),%Inh (WEE1),%Inh (WEE2),%Inh (WNK1),%Inh (WNK2),%Inh (WNK3)
Cc1ccc(O)cc1Nc1cc(C(F)(F)F)nc2ccc(-c3ccncc3)cc12 [GW630823],0%,0%,0%,0%,3%,10%,0%,0%,36%,0%,0%,0%,0%,0%,0%,0%,30%,0%,0%,0%
CC(C)N1CCC(n2cnc(-c3ccc(F)cc3)c2-c2ccnc(N)n2)CC1 [SB-223132],0%,0%,0%,0%,14%,21%,0%,2%,0%,0%,0%,5%,0%,27%,0%,17%,0%,0%,0%,0%
Cc1cccc(-c2nc(Nc3ccc4[nH]nnc4c3)c3ccccc3n2)n1 [GW867587],0%,0%,0%,0%,0%,0%,0%,42%,0%,0%,0%,0%,0%,0%,20%,0%,0%,0%,0%,0%
O=C(Nc1n[nH]c2nc(-c3ccco3)c(Br)cc12)c1ccc(CN2CCCC2)cc1.O=C(O)[C@H](O)[C@@H](O)C(=O)O [SB-742352],0%,0%,0%,0%,0%,2%,0%,0%,0%,13%,0%,27%,48%,0%,0%,0%,4%,0%,0%,0%
c1ccc(-c2ccc3c(-c4ccnc(Nc5ccc6c(c5)OCCO6)n4)cnn3n2)cc1 [GW818941],0%,25%,32%,18%,36%,13%,8%,5%,0%,15%,0%,15%,9%,0%,7%,2%,0%,2%,0%,15%
Oc1ccc2ncnc(Nc3ccc(OCc4ccccc4)cc3)c2c1 [GI262866],0%,0%,0%,18%,13%,37%,19%,0%,0%,14%,0%,4%,0%,0%,0%,0%,0%,0%,0%,0%
CC(=O)Nc1n[nH]c2ncc(-c3ccccc3)cc12 [SB-548492],51%,0%,0%,0%,43%,9%,12%,81%,0%,3%,35%,30%,18%,7%,0%,0%,20%,0%,0%,0%
Clc1cccc(-c2nc(Nc3ccncc3)c3ccccc3n2)c1 [GW873004],0%,0%,19%,0%,0%,1%,0%,13%,58%,0%,0%,0%,0%,48%,0%,0%,0%,0%,0%,0%
O=C(Nc1ccccc1)Nc1ccc(Oc2ccc3nccn3n2)cc1,0%,0%,1%,0%,0%,12%,0%,0%,19%,0%,0%,2%,,14%,0%,3%,13%,0%,0%,0%
Fc1cccc(COc2ccc(Nc3ncnc4nn5ccccc5c34)cc2Cl)c1 [GW689066],28%,0%,0%,17%,10%,3%,29%,24%,0%,1%,0%,2%,0%,60%,28%,0%,0%,0%,0%,20%
COC(=O)c1cccc(NC(=O)NCCNc2ccnc(Nc3ccc(F)cc3)n2)c1 [GSK1379883],12%,0%,0%,23%,0%,0%,11%,20%,0%,0%,0%,23%,5%,10%,0%,39%,16%,24%,0%,9%
